Where “and” joins values, the source holds several entries; their conditions need not be identical. Identical values can stand only once. Inconclusive results are not listed. Some compounds were tested as several samples or in several runs, with calls that do not always agree. Calls of active or inactive are those of the source. Rule for the calls: active = hit-call score of the fitted dose curve at least 0.9, where 1 is the maximum; inconclusive = response in the unintended direction; inactive = score below 0.9.

Experiment [1] addresses rat Glutamate, MK-801 Agonist Site (GluNMDA_MK801), Grin1 (gene 24408) (UniProt P35439). The experiment in a line: NVS_LGIC_rGluNMDA_MK801_Agonist: NovaScreen (NVS) Ligand-Gated Ion Channel Assay for rat Glutamate, MK-801 Agonist Site (GluNMDA_MK801) (AID 2283340). In outline:
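Rat forebrain membrane preparation; MK-801-site radioligand binding read by filtration and scintillation after 1.5 h. Single-point 25 uM duplicate screen, followed by singleton concentration series to 50 uM max; DMSO baseline.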

Experiment [2] relates to guinea pig Histamine Receptor (H2), gene 100729734. The experiment in a line: NVS_GPCR_gH2: NovaScreen (NVS) G Protein-Coupled Receptor Assay for guinea pig Histamine Receptor (H2) (AID 2283342). In outline:
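Guinea pig striatal membrane preparation with specific radioligand; bound counts measured by filtration and scintillation 1 h post-dosing, DMSO as baseline. Chemicals passing a 25 uM duplicate screen were titrated to a 50 uM maximum.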

Experiment [3] concerns the target bovine Estrogen Receptor (ER), ESR1 (gene 407238) (UniProt P49884). Kind of experiment: NVS_NR_bER: NovaScreen (NVS) Nuclear Receptor Binding Assay for bovine Estrogen Receptor (ER) (AID 2283345).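 Note: actives lower the bound radioligand count which means they displace the ER ligand.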 The gist of the method: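 Scintillation counting of displaced radioligand gave the readout; bovine uterine membrane extract supplied the receptor. Measured 18 h post-dose, normalized to DMSO baseline. Single 25 uM duplicate screen preceded concentration-response follow-up.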

The target of experiment [4] is Estrogen receptor (Homo sapiens) (UniProt P03372). Kind of experiment: OT_ER_ERaERa_1440: Odyssey Thera (OT) 24-hour HEK293T Protein-Complementation Assay for Estrogen Receptor-alpha/-alpha Homodimer (AID 2283349).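 Note: hits raise fluorescence above DMSO for agonists and antagonists alike.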 The gist of the method: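 HEK293T, stable ERα LBD (aa 310-547) homodimer PCA; 24 h compound exposure; mean fluorescence intensity (nuclear for agonists, nuclear plus cytoplasmic for antagonists) vs vehicle; positive fitting direction, DMSO baseline.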

Experiment [5] shares this target. The experiment in a line: OT_ER_ERaERa_0480: Odyssey Thera (OT) 8-hour HEK293T Protein-Complementation Assay for Estrogen Receptor-alpha/-alpha Homodimer (AID 2283351).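 Note: rise in fluorescence from reassembled reporter fragments on ERα LBD homodimer in nucleus or whole cell.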 In outline: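 Cells were treated for 8 hours, then imaged on a laser scanning plate cytometer. Complementation of reporter fragments fused to the human ERα ligand-binding domain (residues 310-547) in HEK293T gave fluorescence, and gain of signal over vehicle was fitted.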

In experiment [6] the target is Estrogen receptor (Homo sapiens) + Estrogen receptor beta (Homo sapiens) (UniProt P03372+Q92731). The experiment in a line: OT_ER_ERaERb_0480: Odyssey Thera (OT) 8-hour HEK293T Protein-Complementation Assay for Estrogen Receptor-alpha/-beta Heterodimer (AID 2283352). The gist of the method: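 Human HEK293T cells were treated for 8 hours and receptor heterodimerisation was detected through reconstitution of a fluorescent reporter split between ER-alpha and ER-beta ligand-binding domains. Activity was analysed as gain of signal against DMSO.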

Experiment [7] addresses Estrogen receptor (Homo sapiens) (UniProt P03372). Kind of experiment: NVS_NR_hER: NovaScreen (NVS) Nuclear Receptor Binding Assay for human Estrogen Receptor (ER) (AID 2283348). In outline: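 Cell-free MCF7-derived ER preparation, specific radioligand displaced by test compound, read by scintillation counting 18 h post-dosing. Duplicate single-point 25 uM screen, then concentration-response confirmation; DMSO baseline.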

Experiment [8] deals with Bile acid receptor (Homo sapiens) (UniProt Q96RI1). Kind of experiment: NVS_NR_hFXR_Antagonist: NovaScreen (NVS) Nuclear Receptor Binding Assay for human Farnesoid X Receptor Antagonism (FXR) (AID 2283350). The gist of the method:
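Antagonist-format time-resolved FRET binding assay with extracted human receptor protein, read 1 hour after compound addition. Compounds first screened at 25 uM in duplicate, then actives tested in concentration series, with loss of signal relative to DMSO.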

Experiment [9] has as its target chimpanzee Androgen Receptor (AR), AR (gene 747460) (UniProt O97775). Kind of experiment: NVS_NR_cAR: NovaScreen (NVS) Nuclear Receptor Binding Assay for chimpanzee Androgen Receptor (AR) (AID 2283346).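 Note: radioligand displacement from AR measured by scintillation counting in a cell-free assay; a loss of bound radioligand signal versus DMSO counts as binding.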 In outline: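 Cell-free competition binding with insect-cell (Sf9/Sf21) extracted chimpanzee AR; scintillation signal from lysate at 72 h. Screened in duplicate at 25 uM, then concentration-response for actives; fitting relative to DMSO.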

The target of experiment [10] is rat Glycine Receptor, Strychnine-sensitive (GlyRStrySens), Glra1 (gene 25674) (UniProt P07727). Kind of experiment: NVS_LGIC_rGlyRStrySens: NovaScreen (NVS) Ligand-Gated Ion Channel Assay for rat Glycine Receptor, Strychnine-sensitive (GlyRStrySens) (AID 2283341). The gist of the method: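 Radioligand displacement on rat spinal cord membranes, 1 hr, filter scintillation read-out. Single-concentration duplicate screen at 25 uM; chemicals meeting threshold (e.g., 30% inhibition) rerun in concentration-response up to 50 uM. Loss of binding fitted versus DMSO.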

In experiment [11] the target is human Constitutive Androstane Receptor (CAR), NR1I3 (gene 9970) (UniProt Q14994). Kind of experiment: NVS_NR_hCAR_Antagonist: NovaScreen (NVS) Nuclear Receptor Binding Assay for human Constitutive Androstane Receptor Antagonism (CAR) (AID 2283344). In outline: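 Single 25 uM duplicate primary screen, with concentration-series follow-up on actives. Cell-free binding format run in antagonist mode, TR-FRET signal taken 1 h post-dose; activity is signal loss relative to DMSO.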

The next experiment relates to NCBI gene 100848466. Kind of experiment: NVS_NR_bPR: NovaScreen (NVS) Nuclear Receptor Binding Assay for bovine Progextron Receptor (PR) (AID 2283343).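 Note: actives lower bound radioligand signal below DMSO meaning displacement of the label.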 The gist of the method: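 Competitive radioligand binding with membranes from bovine uterus, scintillation read-out at 18 h post-dose. Compounds first tested in duplicate at 25 uM, then actives in concentration series; loss-of-signal relative to DMSO.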

Bile acid receptor (Homo sapiens), sequence (Q96RI1 whole entry, looked up): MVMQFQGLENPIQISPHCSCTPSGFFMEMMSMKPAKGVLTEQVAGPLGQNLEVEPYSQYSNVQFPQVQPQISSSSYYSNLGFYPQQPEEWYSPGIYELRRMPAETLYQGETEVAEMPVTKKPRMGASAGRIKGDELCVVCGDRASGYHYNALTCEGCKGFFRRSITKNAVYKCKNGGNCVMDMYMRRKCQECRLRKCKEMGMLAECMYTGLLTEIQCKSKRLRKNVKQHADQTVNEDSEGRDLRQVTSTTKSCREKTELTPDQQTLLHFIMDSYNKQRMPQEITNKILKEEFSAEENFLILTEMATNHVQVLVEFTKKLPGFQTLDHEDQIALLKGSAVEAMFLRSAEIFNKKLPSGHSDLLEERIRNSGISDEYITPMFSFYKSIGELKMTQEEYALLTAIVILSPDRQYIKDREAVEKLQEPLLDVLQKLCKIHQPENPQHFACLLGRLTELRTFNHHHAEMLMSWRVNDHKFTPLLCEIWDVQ
Estrogen receptor (Homo sapiens), sequence (P03372 whole entry, looked up, the tested form may be a part): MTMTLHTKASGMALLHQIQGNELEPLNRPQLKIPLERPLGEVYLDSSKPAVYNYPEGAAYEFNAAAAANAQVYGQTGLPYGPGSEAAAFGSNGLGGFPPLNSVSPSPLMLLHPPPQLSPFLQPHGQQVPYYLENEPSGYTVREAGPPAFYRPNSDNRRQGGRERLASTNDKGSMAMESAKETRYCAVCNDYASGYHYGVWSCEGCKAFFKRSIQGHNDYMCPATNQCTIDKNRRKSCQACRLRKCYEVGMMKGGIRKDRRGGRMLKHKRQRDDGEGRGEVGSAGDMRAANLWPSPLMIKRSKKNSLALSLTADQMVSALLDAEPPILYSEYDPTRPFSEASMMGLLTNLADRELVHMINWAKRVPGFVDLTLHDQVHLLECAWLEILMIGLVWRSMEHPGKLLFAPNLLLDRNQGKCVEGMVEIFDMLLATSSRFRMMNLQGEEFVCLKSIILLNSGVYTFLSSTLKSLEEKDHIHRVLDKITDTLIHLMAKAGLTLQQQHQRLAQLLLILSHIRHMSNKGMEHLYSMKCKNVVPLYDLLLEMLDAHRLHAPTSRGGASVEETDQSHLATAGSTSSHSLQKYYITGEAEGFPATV
Estrogen receptor (Homo sapiens) + Estrogen receptor beta (Homo sapiens), sequence (P03372 whole entry, looked up, the tested form may be a part): as above
Estrogen receptor (Homo sapiens) + Estrogen receptor beta (Homo sapiens), sequence (Q92731 whole entry, looked up, the tested form may be a part): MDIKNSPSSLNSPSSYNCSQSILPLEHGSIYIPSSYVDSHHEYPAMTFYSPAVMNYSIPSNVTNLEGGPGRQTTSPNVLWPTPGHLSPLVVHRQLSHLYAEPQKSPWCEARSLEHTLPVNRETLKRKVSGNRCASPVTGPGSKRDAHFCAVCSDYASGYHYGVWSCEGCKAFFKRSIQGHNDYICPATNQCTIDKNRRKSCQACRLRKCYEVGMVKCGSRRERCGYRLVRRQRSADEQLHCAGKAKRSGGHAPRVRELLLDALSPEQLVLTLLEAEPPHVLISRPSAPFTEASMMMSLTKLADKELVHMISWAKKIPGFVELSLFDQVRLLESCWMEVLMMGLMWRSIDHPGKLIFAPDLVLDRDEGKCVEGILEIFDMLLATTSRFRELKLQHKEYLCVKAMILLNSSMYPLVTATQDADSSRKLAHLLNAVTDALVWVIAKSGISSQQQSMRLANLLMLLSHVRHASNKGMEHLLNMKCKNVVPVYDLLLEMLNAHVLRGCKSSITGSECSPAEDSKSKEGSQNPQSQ
chimpanzee Androgen Receptor (AR), AR (gene 747460), sequence (O97775 whole entry, looked up): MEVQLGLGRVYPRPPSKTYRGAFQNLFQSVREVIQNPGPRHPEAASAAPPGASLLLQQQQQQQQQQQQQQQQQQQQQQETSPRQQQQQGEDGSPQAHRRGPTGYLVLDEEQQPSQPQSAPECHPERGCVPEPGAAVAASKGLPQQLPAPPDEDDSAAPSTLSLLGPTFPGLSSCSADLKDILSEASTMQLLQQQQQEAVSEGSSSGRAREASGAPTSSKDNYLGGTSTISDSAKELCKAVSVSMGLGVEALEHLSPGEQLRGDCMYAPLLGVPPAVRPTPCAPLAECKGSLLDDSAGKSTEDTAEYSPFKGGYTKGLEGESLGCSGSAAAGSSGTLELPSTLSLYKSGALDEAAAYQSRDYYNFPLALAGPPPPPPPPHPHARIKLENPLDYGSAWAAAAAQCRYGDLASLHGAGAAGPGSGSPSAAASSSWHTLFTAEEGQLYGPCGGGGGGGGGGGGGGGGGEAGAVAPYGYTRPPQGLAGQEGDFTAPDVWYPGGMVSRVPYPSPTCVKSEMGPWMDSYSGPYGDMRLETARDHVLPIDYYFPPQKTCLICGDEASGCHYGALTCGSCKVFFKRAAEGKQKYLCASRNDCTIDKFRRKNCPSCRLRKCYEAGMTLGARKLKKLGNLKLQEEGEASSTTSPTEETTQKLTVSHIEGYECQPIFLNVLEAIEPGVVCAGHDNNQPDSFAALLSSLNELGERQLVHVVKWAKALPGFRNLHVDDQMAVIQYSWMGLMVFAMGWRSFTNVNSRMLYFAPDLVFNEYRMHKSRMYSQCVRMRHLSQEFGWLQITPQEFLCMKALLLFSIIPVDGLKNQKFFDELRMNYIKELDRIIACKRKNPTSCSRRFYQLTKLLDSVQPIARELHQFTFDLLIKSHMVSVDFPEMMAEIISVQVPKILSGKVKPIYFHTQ
bovine Estrogen Receptor (ER), ESR1 (gene 407238), sequence (P49884 whole entry, looked up): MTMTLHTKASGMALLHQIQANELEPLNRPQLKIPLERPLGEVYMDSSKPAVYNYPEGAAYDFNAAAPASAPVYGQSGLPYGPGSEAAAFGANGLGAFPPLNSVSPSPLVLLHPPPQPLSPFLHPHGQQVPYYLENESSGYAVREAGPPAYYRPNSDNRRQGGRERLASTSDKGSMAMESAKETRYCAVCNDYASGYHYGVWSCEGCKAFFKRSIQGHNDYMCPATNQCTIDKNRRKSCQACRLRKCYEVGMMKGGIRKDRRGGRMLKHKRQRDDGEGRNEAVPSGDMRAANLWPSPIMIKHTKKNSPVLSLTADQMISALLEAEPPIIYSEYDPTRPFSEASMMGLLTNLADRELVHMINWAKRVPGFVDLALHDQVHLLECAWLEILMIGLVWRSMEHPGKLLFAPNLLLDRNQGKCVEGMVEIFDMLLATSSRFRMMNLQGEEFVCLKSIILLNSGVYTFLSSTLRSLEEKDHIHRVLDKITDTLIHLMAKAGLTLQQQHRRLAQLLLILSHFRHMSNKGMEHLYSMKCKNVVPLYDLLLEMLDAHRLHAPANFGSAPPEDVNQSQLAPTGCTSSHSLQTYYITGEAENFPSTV
human Constitutive Androstane Receptor (CAR), NR1I3 (gene 9970), sequence (Q14994 whole entry, looked up): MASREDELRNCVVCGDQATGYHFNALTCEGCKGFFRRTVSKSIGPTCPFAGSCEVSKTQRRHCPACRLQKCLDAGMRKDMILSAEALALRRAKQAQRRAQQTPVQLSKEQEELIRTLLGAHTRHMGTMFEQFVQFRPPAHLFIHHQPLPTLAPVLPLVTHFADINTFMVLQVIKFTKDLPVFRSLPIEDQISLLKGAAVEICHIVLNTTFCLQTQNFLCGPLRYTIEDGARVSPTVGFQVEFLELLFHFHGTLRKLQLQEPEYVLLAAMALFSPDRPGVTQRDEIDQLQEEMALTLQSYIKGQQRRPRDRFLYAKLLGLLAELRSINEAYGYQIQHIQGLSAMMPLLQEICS
rat Glycine Receptor, Strychnine-sensitive (GlyRStrySens), Glra1 (gene 25674), sequence (P07727 whole entry, looked up): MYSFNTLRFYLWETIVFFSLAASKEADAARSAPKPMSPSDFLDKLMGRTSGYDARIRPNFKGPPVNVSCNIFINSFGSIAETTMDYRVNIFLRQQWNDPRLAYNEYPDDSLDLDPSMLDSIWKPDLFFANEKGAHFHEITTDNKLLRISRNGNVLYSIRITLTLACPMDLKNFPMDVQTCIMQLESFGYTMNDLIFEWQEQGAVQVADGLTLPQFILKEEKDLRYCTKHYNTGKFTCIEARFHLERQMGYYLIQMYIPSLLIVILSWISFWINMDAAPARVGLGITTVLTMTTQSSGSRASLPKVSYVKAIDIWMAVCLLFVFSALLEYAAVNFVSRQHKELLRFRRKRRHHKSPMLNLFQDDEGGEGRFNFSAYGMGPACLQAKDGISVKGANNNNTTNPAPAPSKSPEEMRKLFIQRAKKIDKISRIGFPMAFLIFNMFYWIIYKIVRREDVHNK

Turning to `c1ccc(C[n+]2cccc3ccccc32)cc1`, the outcome in experiment [1], in [3], in [4], in experiment [5] and in experiment [6] was inactive. Besides, the half-maximal activity concentration (AC50) – broadly, the concentration giving half of the maximal activity seen – in experiment [2] was 25 µM (active).

With `O=C(Nc1ccc(Cl)cc1)Nc1ccc(Cl)c(Cl)c1`, the call in [3], in experiment [7], in experiment [4], in experiment [8], in experiment [5] and in experiment [6] was inactive.

Take `CCCOC(=O)c1cc(O)c(O)c(O)c1`: the molecule was classed as inactive in [3], in experiment [7] and in [4]. Also, the half-maximal activity concentration (AC50) in experiment [5] was 50 µM (active); in experiment [6] it was 39.8 µM (active).

Consider `O=C1CCC(C2CCCCC2)CC1`, for which the call in experiment [9] was inactive.

As for `O=C(O)Cc1cc(I)c(Oc2ccc(O)c(I)c2)c(I)c1`, the result in experiment [10] was inactive. Besides, in experiment [8], the AC50 is 40.3 µM (active).

Turning to `Clc1ccccc1C(c1ccccc1)(c1ccccc1)n1ccnc1`, the molecule was called inactive in [3], in experiment [7], in experiment [4] and in experiment [5].

`c1ccc2ccccc2c1`: the call in [7], in experiment [4] and in [5] was inactive.

On to `CCCCCCCCCCCCO`, for which the call in experiment [4], in experiment [5] and in [6] was inactive.

`O=C(O)c1ccccc1-n1cc(C(=O)O)c(=O)c2cc(Nc3c(F)cc(F)cc3Cl)c(Cl)cc21`: the molecule was classed as inactive in [4] and in experiment [6].

For the molecule `OCCO`, the molecule was called inactive in experiment [4] and in experiment [5].

Take `Cc1cn([C@H]2C[C@H](N=[N+]=[N-])[C@@H](CO)O2)c(=O)[nH]c1=O`: the call in [4] was inactive.

As to `CC1(C)NC(=O)N(c2ccc([N+](=O)[O-])c(C(F)(F)F)c2)C1=O`, the concentration at half-maximal activity (AC50) in experiment [9] is 1.06 µM (active) and 136 nM (active).

In the case of `O=C=NCCCCCCN=C=O`, the result in [4], in experiment [5] and in [6] was inactive.

As for `CCCCCc1ccc(N)cc1`, the molecule was called inactive in experiment [3], in [9], in experiment [7], in [4], in experiment [5] and in [6]. Besides, the half-maximal activity concentration (AC50) in experiment [5] is 67 µM (active) and 67.6 µM (active); in experiment [6], 46.8 µM (active) and 40 µM (active) and 53.9 µM (active).

On to `Cc1cc2c(cc1C(F)(F)F)N(C(=O)Nc1ccc(Oc3cccnc3C)nc1)CC2`, for which the molecule was called inactive in experiment [3], in [9], in experiment [4] and in [5].

As to `CN1C(=O)N(c2ccccc2Br)Cc2cnc(Nc3ccc4c(c3)OCC(CO)O4)nc21` (stereo not drawn), the concentration at half-maximal activity (AC50) is 0.447 µM (active) in experiment [3] and 0.0374 µM (active) in experiment [8]. For the same molecule, the outcome in experiment [9], in experiment [4], in [5] and in experiment [6] was inactive.

Regarding `CC(C)(C)c1csc(-c2cc3cc(OCc4ccccc4CC(=O)O)ccc3o2)n1`, the result in experiment [11], in experiment [4], in experiment [5] and in experiment [6] was inactive.

`CC1=CC(=O)/C(=C(/C)O)C(=O)O1`: the outcome in experiment [11], in experiment [4], in [5] and in experiment [6] was inactive.

For the molecule `CCCCCCCCOc1ccc(C(=O)c2ccccc2)c(O)c1`, the outcome in [4] and in [5] was inactive.

As for `CCCCCCCCCCCO`, the outcome in experiment [3], in [7], in [4], in experiment [5] and in experiment [6] was inactive.

`O=CCCCC=O`: the result in [3], in [4] and in experiment [5] was inactive.

`C[C@]12CC[C@@H]3c4ccc(O)cc4CC[C@H]3[C@@H]1CC[C@H]2O`: in the experiment with NCBI gene 100848466, the AC50 was 0.0988 µM (active).

`O=C(OCCCCCCOC(=O)c1ccccc1)c1ccccc1`: the molecule was called inactive in experiment [4] and in experiment [5].

On to `O=C(O)c1ccccc1C(=O)OCc1ccccc1`, for which the result in experiment [4], in [8] and in experiment [5] was inactive.

Consider `COCC(C)OCC(C)OCC(C)O` (stereo not drawn), for which the molecule was classed as inactive in experiment [4] and in experiment [5].

The values above are taken from PubChem BioAssay (EPA / NIEHS).
